# Results: PubChem BioAssay
# Assay: basal RPMI8226 mitochondrial membrane potential changes, profiling panel, cell-based, JC-1 fluorescence, 24 h, 100 nL compound (AID 1169); note: test concentration not given here
# Settings: RPMI8226 myeloma, JC-1 mitochondrial potential fluorescence, higher = more signal
row,Structure (SMILES),z-score
1,COCCOC(=O)N1C(=O)[C@@]2(c3cc(C#CCC(C(=O)OC)C(=O)OC)ccc31)[C@H](c1ccc(O)cc1)N1[C@H](c3ccccc3)[C@H](c3ccccc3)OC(=O)[C@H]1[C@@H]2C(=O)N1CCc2cc(OC)c(OC)cc2C1,-1.15
2,C[C@]1(C(=O)O)c2ccccc2C(=O)N(Cc2cc(C(F)(F)F)cc(C(F)(F)F)c2)[C@H]1c1ccc(CO)cc1,-0.117
3,O=C(N1CCOCC1)[C@]1(CCS(=O)(=O)c2ccccc2)N=C(c2ccc(OCCCO)cc2)O[C@@H]1c1ccccc1,-0.176
4,CC1(C)OB(/C=C\CC(OC(=O)c2ccncc2)c2ccccc2)OC1(C)C (stereo not given),-0.194
5,COC(=O)[C@]1(Cc2ccccc2CN=[N+]=[N-])N=C(c2ccc(OCCCO)cc2)O[C@@H]1c1ccccc1N=[N+]=[N-],-1.06
6,CC(C)(C)OC(=O)CC[C@@]1(C(=O)N2CCOCC2)N=C(c2ccc(OCCCO)cc2)O[C@@H]1c1ccccc1CN=[N+]=[N-],-0.546
7,COC(=O)[C@@]1(Cc2ccccc2)[C@H]2c3cc(C(=O)N(C)C)n(Cc4ccc(Cl)c(C(F)(F)F)c4)c3C[C@H]2CN1C(=O)c1ccccc1,-0.968
8,CN1C(=O)C2C(C1=O)C1C=C(CCCO)C2C(C2CC2)N1C (stereo not given),-0.786
9,CO[C@H]1O[C@H](CO)[C@@H](OC(=O)CCc2ccccc2)[C@@H]2OC(=O)[C@@H](Cc3ccc4ccccc4c3)C/C=C/C[C@H](Cc3ccc4ccccc4c3)C(=O)O[C@@H]12,0.761
10,C=C(C(=O)CC[C@@H](OC(=O)c1ccccc1-c1ccccc1C(=O)O)c1ccc(OCCO)cc1)C(C)C,-0.787
11,[N-]=[N+]=NCc1ccccc1[C@H]1OC(c2ccc(OCCCO)cc2)=N[C@@]1(Cc1ccccc1N=[N+]=[N-])C(=O)O,-0.763
12,C=CCN1C(=O)[C@]2(O[C@H](CCO)[C@@H]([Si](C)(C)c3ccc(OC)cc3)[C@@H]2C)c2cc(N3C(=O)c4ccccc4Oc4ccccc43)ccc21,-1.04
13,CCOC(=O)C[C@H]1[C@H](OC(=O)c2ccc(-c3ccccc3)cc2)[C@@H](NC(=O)C2CCCCC2)c2cc(OCCCO)ccc2N1C(=O)Cc1ccc(OC)cc1,0.823
14,C=CCNC(=O)[C@@H]1[C@H]2C(=O)O[C@H](c3ccccc3)[C@H](c3ccccc3)N2[C@H](c2ccc(OCCO)cc2)[C@@]12C(=O)Nc1ccc(C#CCNC(N)=O)cc12,0.672
15,CC(C)Cc1ccc(CN2CC[C@@H](NC(=O)c3ccccc3)C2)cc1,-0.442
16,CC(=O)NCCCC[C@@H]1NC(=O)[C@H]2C[C@@H](C(=O)NCCCCCN)[C@@H](c3ccc(O)cc3)N2C1=O,0.135
17,CCCNC(=O)[C@@]1(Sc2ccc(C)cc2)CC(=O)N(Cc2cc(C(F)(F)F)cc(C(F)(F)F)c2)[C@@H]1c1ccc(CO)cc1,0.293
18,Cc1ccc(S[C@]2(C(=O)NCc3ccccc3)CC(=O)N(Cc3ccccc3C(F)(F)F)[C@@H]2c2ccc(CO)cc2I)cc1,-0.491

row,Structure (SMILES),z-score
1,CCc1cccc(NC(=O)O[C@H]2[C@H](OC(=O)Nc3ccccc3-c3ccccc3)[C@H](OC(=O)Nc3ccccc3-c3ccccc3)[C@@H](OC)O[C@@H]2CO)c1,-0.841
2,Cc1ccc(S[C@]2(C(=O)NCC(C)C)CC(=O)N(C(C)C)[C@@H]2c2ccc(CO)cc2I)cc1,-0.94
3,COC(=O)C(CC#Cc1ccc2c(c1)[C@]1(C(=O)N2)[C@H](C(=O)N2CCCCCCC2)[C@H]2C(=O)O[C@H](c3ccccc3)[C@H](c3ccccc3)N2[C@@H]1c1ccc(OCCO)cc1)C(=O)OC,-1.04
4,O=C1NC(=O)C2C1C=CC(C(O)C1CCCCC1)N2Nc1ccccn1 (stereo not given),-0.573
5,CN1C(=O)C2C=CC(C(O)c3ccc(I)cc3)N(N(c3ccccc3)c3ccccc3)C2C1=O (stereo not given),-0.251
6,COC(=O)[C@]1(Cc2ccccc2N=[N+]=[N-])N=C(c2ccc(OCCCO)cc2)O[C@@H]1c1ccccc1CN=[N+]=[N-],-1.16
7,COC(=O)[C@@]1(Cc2ccc(F)cc2)[C@H]2c3cc(C(=O)N(C)C)n(Cc4ccc(C(F)(F)F)nc4)c3C[C@H]2CN1C(=O)c1ccccc1,-0.135
8,C=C(CCCC)/C(=C/C[C@@H](OC(C)=O)c1ccc(OCCO)cc1)c1cc(C(=O)OC)ccc1OC,-0.826
9,COc1ccc([Si](C)(C)[C@@H]2[C@@H](CC(=O)N3Cc4ccccc4C[C@H]3CO)O[C@]3(C(=O)N(Cc4ccc(I)cc4)c4ccccc43)[C@H]2C)cc1,-0.531
10,C=CCNC(=O)[C@@H]1[C@H]2C(=O)O[C@H](c3ccccc3)[C@H](c3ccccc3)N2[C@H](c2ccc(O)cc2)[C@@]12C(=O)Nc1ccc(C#CC3=CCCCC3)cc12,-1.15
11,COCCOC(=O)N1C(=O)[C@@]2(c3cc(C#CCCO)ccc31)[C@H](C(=O)N1CCN(c3ncccn3)CC1)[C@H]1C(=O)O[C@H](c3ccccc3)[C@H](c3ccccc3)N1[C@@H]2c1ccc(OCCO)cc1,-0.185
12,O=C1N(Cc2ccccc2)Cc2ccccc2C[C@@]12COC(c1ccc(OCCCO)cc1)=N2,-1.18
13,[N-]=[N+]=NCc1ccccc1[C@H]1OC(c2ccc(OCCCO)cc2)=N[C@@]1(Cc1ccccc1N=[N+]=[N-])C(=O)N1CCOCC1,-1.11
14,CO[C@H]1O[C@H](CO)[C@@H](OC(=O)Nc2cccc(F)c2)[C@H](OC(=O)Nc2ccc3c(c2)OCO3)[C@@H]1OC(=O)Nc1ccc2c(c1)OCO2,-0.571
15,[N-]=[N+]=Nc1ccccc1C[C@@]1(C(=O)NCc2ccccc2)N=C(c2ccc(OCCCO)cc2)O[C@@H]1c1ccccc1,-1.3
16,C=C[C@H](C)[C@@H](OC(=O)Nc1ccc(SC)cc1)c1ccc(OCCO)cc1,-0.639
17,COc1ccc(C#Cc2ccc3c(c2)[C@]2(C(=O)N3)[C@H](c3ccccc3OCCO)N3[C@H](c4ccccc4)[C@H](c4ccccc4)OC(=O)[C@H]3[C@@H]2C(=O)NC[C@H](O)c2ccccc2)cc1,-0.957
